# Bioassay records deposited in PubChem by several laboratories.
# Hits are enriched below; roughly 3.7% of the tested compounds scored in any of these assays.
# MazF activator = increases E. coli MazEF RNase cleavage of RNA. FAM/BHQ RNA-DNA oligo cleavage fluorescence, 5 h. activation, % at 20 µM. actives 0.32% (n = 350,000). AID 504720; in the data active = activation above about 50%
# Target sequence (P0AE70 whole entry, looked up): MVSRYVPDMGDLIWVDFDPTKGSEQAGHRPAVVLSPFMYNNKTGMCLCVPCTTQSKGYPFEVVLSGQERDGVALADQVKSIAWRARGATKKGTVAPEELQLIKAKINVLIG
# Bead autofluor = flagged as autofluorescent in microsphere protease counterscreen | actives 3.1% (n = 360,000) | fluorescence intensity (no concentration beside the values) | compound autofluorescence counterscreen, microsphere flow cytometry; active compounds read high; in the data active = fluorescence intensity above about 16000; inconclusive = no clear call, values can overlap the other calls
# BoNT-A LC inh2 = BoNT A light chain protease inhibition | multiplex microsphere protease substrate cleavage, flow cytometry | actives 0.17% (n = 360,000) | inhibition, % at 10 µM | AID 588499; note: plate controls were buffer without enzyme for full effect and enzyme alone for no effect
# BoNT F protease = inhibitors of Botulinum neurotoxin F light chain protease; Multiplex microsphere protease cleavage assay, flow cytometry; inhibition, % at 10 µM; actives 0.22% (n = 360,000); AID 588497; in the data active = inhibition above about 35%, passing the limit was not always enough; inconclusive = no clear call, values can overlap the other calls; note: plate controls were buffer without enzyme for full effect and enzyme alone for no effect
# Anthrax LF inh2 = anthrax lethal factor protease inhibition; multiplex microsphere protease cleavage assay, LF; inhibition, % at 10 µM; actives 0.12% (n = 360,000); AID 588501; note: plate controls were buffer without enzyme for full effect and enzyme alone for no effect
# Active calls of the source: *; ? = inconclusive; . = no result given. Cut-off read from the data, not from the text of the source, unless noted: active = inhibition above about 30%; inconclusive = no clear call, values can overlap the other calls; inactive = below that.
SMILES,MazF activator,Bead autofluor,BoNT-A LC inh2,BoNT F protease,Anthrax LF inh2
CC(C)(C)C(=O)COC(=O)c1cccc(NC(=O)c2ccco2)c1,11,23138*,1,1,-3
COC(=O)COc1cccc(-n2cnnn2)c1,2,8816,0,-1,-3
CCN(CC)CCNC(=O)C(=O)Nc1cc2c3c(c1)CCC(=O)N3CCC2,1,5399,0,8,0
COc1cc2c(cc1OC)CN(C(C)C(=O)Nc1ccc(NC(C)=O)cc1)CC2 (centres undefined),14,17392*,-4,-8,-5
CCN1C(=O)[C@H]2[C@@H](c3ccc(-c4ccc(F)cc4)c(OC)c3)N[C@@](Cc3ccccc3)(C(=O)OC)[C@H]2C1=O,3,4724,0,1,-3
Cc1cc(C)cc(N=C2NC(=O)/C(=C/c3cccs3)S2)c1,-1,2107,1,-5,2
O=C(O)C1C2C=CC(O2)C1C(=O)Nc1ccc(S(=O)(=O)Nc2ccccc2)cc1 (centres undefined),3,21995*,4,2,0
Cc1cc(Nc2ccc3c(c2)OCCO3)n2ncnc2n1,0,22455*,1,3,-1
Cc1cccc(NC(=O)c2nc[nH]c2C(=O)Nc2ccccc2F)c1,-3,3577,0,2,-2
CCOc1ccccc1NC(=O)c1ccc(NC(=O)c2ccco2)cc1,-8,3366,-1,5,3
O=C(OCC(=O)c1c[nH]c2ccccc12)c1cncc(Br)c1,4,4518,1,-1,0
CC1(C)[C@H]2CC=C(CN3CCC(N4CCC(C(=O)N5CCCC5)CC4)CC3)[C@@H]1C2,1,6453,-1,3,-2
COc1ccc(CNC(C)(C)C)cc1Cl,5,16540*,0,1,-1
Cc1ccc(C(=O)N2CCN(c3nc4ccccc4n3C)CC2)cc1,6,3042,1,25,10
Cc1cccc(C(=O)Oc2coc(CSc3nnc(NC(=O)C4CC4)s3)cc2=O)c1,2,2570,55*,-3,1
O=C(O)c1ccc(-c2ccc(OS(=O)(=O)c3ccccc3F)cc2)cc1,1,5387,-1,8,-2
COc1ccc(S(=O)(=O)Nc2ccccc2SC)cc1C,3,23520*,-1,-1,-1
CN(CC(=O)Nc1sccc1C(N)=O)S(=O)(=O)c1ccc(Cl)cc1,-7,3883,0,-10,-6
C=C(C)C1CC=C(C)/C(=N/NC(=O)c2ccc(NC(=O)CC)cc2)C1 (centres undefined),2,17225*,?,-8,0
O=C(Nc1ccon1)c1cccc(S(=O)(=O)N2CCCCCC2)c1,4,5537,1,8,0
COC(=O)CC1COc2ccccc2N1C(=O)c1ccc(OC)cc1 (centres undefined),0,21654*,?,0,1
CC(C)(C)OC(=O)N[C@@H](COCc1ccccc1)C(=O)N[C@@H](CO)[C@H](O)[C@@H]1C[C@@H]1C(=O)NC1CCCCC1,4,4026,0,-3,2
O=C(/C=C/c1cnc2ccccc2n1)NC12CC3CC(CC(C3)C1)C2,-12,7747,1,-7,3
O=C(CCc1ccc(S(=O)(=O)N2CCOCC2)cc1)N1CCCC1,4,23425*,?,-3,-2
C=CCSc1nnc(-c2c[nH]c3ccccc23)n1CCOC,13,22750*,1,-1,-2
SMILES,MazF activator,Bead autofluor,BoNT-A LC inh2,BoNT F protease,Anthrax LF inh2
Cc1nc(-c2cccc(NC(=O)c3ccc(-n4cccn4)cc3)c2)cs1,11,5364,4,1,1
COc1ccc(N2CCN(C(=O)Cc3ncc(C(F)(F)F)cc3Cl)CC2)cc1,2,23985*,0,-2,-3
Nc1cc2c(cc1C(=O)c1ccccc1)OCCO2,2,3575,1,4,-1
CCc1nc(N)c(C#N)c(-c2ccco2)c1C,2,2365,0,-12,-2
CCCCCCCCN1C(=O)[C@H](CC(=O)NCC23CC4CC(CC(C4)C2)C3)C[C@@]2(C(=O)OCC)CCCC=C12,.,4259,-1,-4,3
CC1(C)CC(=O)C=C(c2ccccc2-c2ccc(S(C)(=O)=O)cc2)C1=O,8,3410,0,0,0
COc1cc(/C=C2\SC(=S)N(CC(=O)Nc3ccccn3)C2=O)cc(OC)c1OC,-37,2410,39*,19,24
CC(=O)NCCn1c(SCc2cc(F)ccc2F)nc2ccccc2c1=O,-5,21737*,?,-1,-6
Cc1c(Cl)ccc2c1NC(=O)[C@]21N[C@@H](Cc2ccccc2)[C@H]2C(=O)N(c3ccc(F)cc3)C(=O)[C@H]21,-11,23930*,?,-1,-2
COC(=O)c1cn(C(=O)c2ccccc2F)nc1N,3,21604*,4,6,1
O=C(Nc1ccc(Br)c2ccccc12)c1ccc2ccccc2c1O,-1,3534,2,?,8
CCOC1=C2CN(S(=O)(=O)c3ccc(C)cc3)[C@H](c3ccccc3)C[C@@H]2N(S(=O)(=O)c2ccc(C)cc2)[C@H](c2cccs2)C1,.,5412,-1,-1,-2
O=C(/C=C/c1ccc(Br)cc1)NC1CCCCCC1,8,21525*,-2,0,1
CN(C)C(=O)CSc1nnc(CCNC(=O)OC(C)(C)C)o1,4,22750*,0,4,-3
CCCC(=O)Nc1nnc(Cc2ccccc2)s1,1,24700*,-2,-1,-3
CC(C)C(=O)Nc1ccc(NC(=S)NC(=O)c2cc3ccccc3o2)cc1,4,4307,-1,-8,1
COc1ccc(C(=O)Oc2c(CN3CCOCC3)cc(Cl)c3cccnc23)cc1,-3,3186,-1,-8,0
N=C1N(/N=C/c2ccccc2)C(=Nc2ccccc2)C(=S)N1c1ccccc1,10,18941*,13,-2,14
Cc1ccc(S(=O)(=O)N2CCC(C(=O)N3CCC[C@H]3C(=O)NC3CCS(=O)(=O)C3)CC2)cc1 (some centres undefined),5,23712*,?,-1,-4
CC(CCl)n1c(=O)c2ccccc2n1C(=O)c1ccccc1 (centres undefined),.,4487,0,1,-2
CCOC(=O)c1c(-c2ccccc2)csc1NC(=O)c1ccc(N2C(=O)CCC2=O)cc1,0,22792*,1,1,1
CCCCCCn1cc(CN2CC(N3CCN(C4CCN(C)CC4)CC3)CS2(=O)=O)nn1 (centres undefined),.,4533,0,6,-3
CN1CCN(C(=O)c2cnc(Cc3c[nH]c4ccccc34)c(I)c2)CC1,.,3807,-1,-6,2
CCOC(=O)C1=C(CNCc2ccc(C)cc2)NC(=O)NC1c1cc(C)ccc1C (centres undefined),0,17821*,17,9,-18
O=C(COn1nnc2ccc(S(=O)(=O)N3CCOCC3)cc21)NCc1cccc(Cl)c1,0,3505,0,14,-2
COc1ccc(C2SCC(=O)Nc3c2c(C)nn3-c2ccccc2)cc1OC (centres undefined),-5,23949*,-3,-6,-2
CN1CCN(C(CNS(=O)(=O)c2ccc(Br)cc2)c2ccc3c(c2)OCO3)CC1 (centres undefined),6,?,2,2,0
CC1(C)Cc2ccccc2-c2nnc(-c3ccccc3)n21,2,22143*,2,1,3
O=C(C[C@@H]1C[C@H]2c3cc(NC(=O)NC4CCCCC4)ccc3O[C@H]2[C@H](CO)O1)NC1CCCCC1,-4,3846,0,-9,-3
